SW480 rereplic – DNA re-replication induction in SW480 cells. Potency, µM (titrated, usually from 46.1 µM), for the others: at the top dose re-replication activation, hits mostly activators. hit rate 1.8% among 340,000. AID 624297. SW480 DNA re-replication, Hoechst DNA content imaging, 48 h; note: potency is the fitted concentration of half-maximal effect; % of control where 0% means no effect; nearly all actives have a fitted effect of over 55% in size
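Image-based read-out: total Hoechst fluorescence of nuclei (405 nm excitation, 500-530 nm emission), with hits raising the fraction of high-intensity nuclei. SW480 colon cells incubated 48 hr with compounds at 37 C.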
Vif-A3G inh – blocks the Vif interaction with human APOBEC3G; HeLa A3G-eYFP + Vif (tagged APOBEC3G with the HIV-1 protein that degrades it), YFP fluorescence, overnight; Q9HC16; hit rate 0.076% among 410,000; Potency, µM (titrated, usually from 46.1 µM), for the others: at the top dose activity, negative = active, actives largely listed as inhibitors; note: potency is the fitted concentration of half-maximal effect; % is set by controls: 0 for no effect and ±100 for the full control effect; nearly all actives have a fitted effect of over 60% in size
Target sequence (Q9HC16 whole entry, looked up): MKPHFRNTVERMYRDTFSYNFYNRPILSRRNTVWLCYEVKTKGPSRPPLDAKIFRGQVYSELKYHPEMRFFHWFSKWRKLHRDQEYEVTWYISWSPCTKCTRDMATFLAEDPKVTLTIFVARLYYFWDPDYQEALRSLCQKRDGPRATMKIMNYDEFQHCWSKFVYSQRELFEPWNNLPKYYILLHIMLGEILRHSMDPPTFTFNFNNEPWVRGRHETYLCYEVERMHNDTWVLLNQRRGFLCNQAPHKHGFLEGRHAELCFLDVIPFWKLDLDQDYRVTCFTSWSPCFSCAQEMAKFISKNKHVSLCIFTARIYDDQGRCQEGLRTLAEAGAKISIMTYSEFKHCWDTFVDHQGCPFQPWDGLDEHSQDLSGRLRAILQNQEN
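HeLa cells stably expressing Vif and C-terminally eYFP-tagged A3G, seeded overnight at 37 deg C, then exposed to compound by pintool overnight at 37 deg C. Rise in yellow fluorescence (Ex 488/Em 500-530, Acumen) marks blocked Vif-driven A3G degradation.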
IL-1B inflam inh – inflammasome signaling inhibition, IL-1 beta readout | THP-1 LPS/ATP IL-1B secretion, AlphaLISA, 16 h; hits give low values | activity change, % at 57.5 µM | hit rate 4.7% among 360,000 | AID 743279; in the data active = activity change below about -50%; inconclusive = mostly about -30% to -49%; note: % is set by controls: 0 for no effect and ±100 for the full control effect
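Secreted IL-1B measured by AlphaLISA bead assay after 16 h compound exposure of THP-1 cells; compounds (final up to 57.5 uM) added 1 h before LPS (250 ng/mL) and ATP (1.25 mM) stimulation; lower signal means less secretion.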
Giardia kill – kills Giardia lamblia; AID 540267; activity change, % at 7.66 µM, hits read low; Giardia lamblia trophozoite viability; hit rate 0.15% among 340,000; in the data active = activity change below about -80%; inconclusive = between about -30% and that limit;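 note: parasites exposed to compound for two days anaerobically before the ATP read; % is set by controls: 0 for no effect and ±100 for the full control effect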
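Luminescence from cellular ATP indicates surviving trophozoites (100 cells/well) following 48 hrs anaerobic compound treatment at 37 deg C; signal develops 15-30 min at room temperature.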
Vif-APOBEC3F blk – Vif-A3F binding inhibition | Potency, µM (series often up to 46.1 µM), for inactives: at the top dose activity, negative = active | HeLa A3F-eYFP + Vif (tagged APOBEC3F with the HIV-1 protein that degrades it), YFP fluorescence increase | hit rate 0.2% among 390,000; note: potency is the fitted concentration of half-maximal effect; % of control where 0% means no effect; nearly all actives have a fitted effect of over 65% in size
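HeLa cells stably expressing A3F-eYFP plus Vif, plated and incubated overnight at 37 deg C, then exposed to compounds overnight at 37 deg C. Blocked degradation read as raised yellow fluorescence (Ex 488/Em 500-530).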
MCF10A rerep – DNA re-replication induction in MCF 10a cells | MCF 10A DNA re-replication, Hoechst nuclear intensity, 48 h | Potency, µM (doses to about 46.1 µM), for inactives: top-dose activity, positive = re-replication, usual class: activators | hit rate 2.9% among 350,000; note: potency is the fitted concentration of half-maximal effect; % of control where 0% means no effect; nearly all actives have a fitted effect of over 50% in size
Numbers without * were called inactive; ? = inconclusive; · = no result given. Most compounds without a hit are left out; they make up all but 6.9% or so of the library. Unless noted, calls come from the whole dose curve; as a rule, active = well fitted curve in the direction sought with a large enough effect; inconclusive = small, poorly fitted or top-dose-only effect, or another doubt; inactive = no such curve, though single readings can be large; an effect the other way counts as inactive or inconclusive.

SMILES | SW480 rereplic | Vif-A3G inh | IL-1B inflam inh | Giardia kill | Vif-APOBEC3F blk | MCF10A rerep
COc1ccc(S(=O)(=O)N2CCN(Cc3ccc4c(c3)OCO4)CC2)cc1OC | · | 4% | · | · | 6% | ·
Cc1cccc(NC(=O)CN2C(=O)N/C(=C\c3ccc(-c4cccc(C(=O)O)c4)o3)C2=O)c1 | 18µM* | 1% | 11 | 8 | 21% | 16µM*
N#CCCn1cc(C=C(C#N)C#N)c(-c2ccc(Cl)cc2)n1 | ? | -1% | -28 | -26 | ? | 3.7µM*
CCOC(=O)CSc1ccc(-c2nc3ccccc3[nH]2)cn1 | 2% | 1% | -82* | -5 | -10% | 22%
COc1cc(-c2noc(C3CC(=O)N(c4cc(C)ccc4C)C3)n2)cc(OC)c1OC (centres undefined) | · | -1% | · | · | -2% | ·
COc1ccc(N(C(=O)CCC(=O)Nc2cc(C)on2)C(C(=O)NC2CCCC2)c2ccco2)cc1 (centres undefined) | 2% | -3% | 11 | -5 | -21% | -1%
CCOc1ccc(-c2cn3ccccc3n2)cc1[N+](=O)[O-] | ? | ? | 9 | -24 | 2% | 21µM*
C[C@]12CCC[C@H](O1)c1c(cc3c(c1O)C(=O)c1c(O)cc(O)cc1C3=O)O2 | -2% | 5.6µM* | 36 | -23 | 8.9µM* | ?
CCOC(=O)COn1c(=O)c(-c2ccc(Br)cc2)[n+]([O-])c2ccccc21 | 1% | 0% | 11 | 11 | 1.8µM* | -7%
COc1ccc(C2=Nn3c(nnc3-c3ccc(OC)cc3)SC2)cc1 | 1.8µM* | ? | 2 | 20 | 0% | 0.92µM*
COc1cc(/C=C(/C(=O)O)c2ccc(-c3ccccc3)cc2)cc(OC)c1OC | 21µM* | ? | 33 | 13 | 0% | 15µM*
O=C(CSc1nc2ccccc2o1)Nc1ccc(N2CCOCC2)c(Cl)c1 | -5% | 0% | 12 | 4 | -2% | 27%
CCc1ccc(NC(=O)CN2C(=O)C3CCCN3c3ccc(S(=O)(=O)N(CC)CC)cc32)cc1 (centres undefined) | · | -7% | · | · | -1% | ·
O=C(Cn1cncn1)N/N=C/c1ccc(Cl)cc1 | -5% | 0% | 6 | -9 | 3% | 1%
CCOc1ccc(NC(=O)c2nc(S(=O)(=O)Cc3ccccc3)ncc2Cl)cc1 | · | -9% | · | · | · | ·
Cc1ccc(-c2[nH]ncc2CNCCc2cnn(-c3ccccc3)c2)cc1C | ? | 0% | -60* | -16 | -9% | ?
Cc1cc(-c2cc(C(=O)NCc3ccccc3)on2)nc(S(C)(=O)=O)n1 | ? | -20% | -103* | -2 | 6% | ?
Cc1cc(NC(=O)CCn2c(=O)c3cccn3c3cccnc32)ccc1Br | · | -5% | · | · | -8% | ·
CCOC(=O)C1CCCN(S(=O)(=O)CCNC(=O)c2ccc3c(c2)OCO3)C1 (centres undefined) | 0% | 2% | -73* | 13 | 4% | -1%
C=C1C(=O)O[C@@H]2[C@H]3O[C@]3(C)CC/C=C(\C)CC[C@@H]12 | -13% | -8% | -110* | 9 | -3% | 4.1µM*
COc1cccc(CN2C(=O)C(C)N(C(=O)c3c(F)cccc3F)c3ccccc32)c1 (centres undefined) | 3% | -3% | -14 | 0 | 0% | ?
O=C(N/C(=C/c1ccc([N+](=O)[O-])cc1)C(=O)N1CCCC1)c1ccccc1 | 0% | 3% | 26 | 21 | -6% | 2%
COc1cc(OC)c(NC(=O)c2nn(C)c3c2COc2ccccc2-3)cc1Cl | · | -1% | · | · | -4% | ·
COc1ccc2sc3c(=O)[nH]c4ccccc4c3c2c1 | 5% | -1% | 12 | 23 | 0% | ?
CCOc1cc(N2CCOCC2)c(OCC)cc1NC(=O)COC(=O)CCOc1ccc(C(C)(C)C)cc1 | -10% | 0% | 6 | 9 | 1% | ?
COCCn1c(C)cc(C(=O)COC(=O)c2c(C)nn(Cc3ccccc3)c2C)c1C | -9% | 1% | -16 | 1 | 0% | 3%
CC(C)C[C@H](NC(=O)c1nc[nH]c1C(=O)N1CCN(C(=O)OC(C)(C)C)CC1)C(=O)OC(C)(C)C | 16µM* | 0% | 0 | 47 | -3% | ?
CN1CCC(N(C)S(=O)(=O)c2ccc(NC(=O)COc3cccc(C(F)(F)F)c3)cc2)CC1 | 1% | 1% | -53* | -10 | -16% | 17%
